The supplement of paper PMC12645437, “Orthogonal IMiD-Degron Pairs Induce Selective Protein Degradation in Cells” (ACS Chemical Biology, 2025)
Over roughly 8,300 sequences, “log2 fold change of degron read counts, EGFP-low vs EGFP+ sorted cells (limma voom), compound-induced degradation” has its median near -1.1; the highest 2% begin near 3.2. What follows is part of a selection rich in the highest values, with near analogues and random picks from the rest.

T1: CRBN, Q96SW2
T1 chain: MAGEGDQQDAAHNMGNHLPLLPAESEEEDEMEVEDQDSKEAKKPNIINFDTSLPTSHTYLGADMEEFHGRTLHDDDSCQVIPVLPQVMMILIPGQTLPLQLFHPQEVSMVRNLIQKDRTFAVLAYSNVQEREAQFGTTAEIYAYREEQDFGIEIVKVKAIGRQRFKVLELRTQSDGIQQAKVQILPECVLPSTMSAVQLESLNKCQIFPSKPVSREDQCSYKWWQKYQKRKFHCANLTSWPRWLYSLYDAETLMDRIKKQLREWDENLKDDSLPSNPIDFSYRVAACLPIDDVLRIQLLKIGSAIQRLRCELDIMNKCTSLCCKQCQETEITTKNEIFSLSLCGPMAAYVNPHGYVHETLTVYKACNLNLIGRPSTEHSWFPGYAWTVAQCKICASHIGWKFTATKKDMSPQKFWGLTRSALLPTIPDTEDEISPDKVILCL


Target: T1, CRBN, Q96SW2
Experiment: log2 fold change of degron read counts, EGFP-low vs EGFP+ sorted cells (limma voom), compound-induced degradation; higher = more compound-induced degradation of the degron-EGFP fusion; degrons are variants of IKZF1/3 zinc finger 2; compound dose not given here
Settings: Jurkat, 18 h
[1] = compound: compound 19 (5-tert-butyl-thalidomide)
[2] = compound: compound 22 (5-morpholino-thalidomide)
[3] = compound: compound 33 (diphenyl IMiD analogue)
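Also: pooled lentiviral library of zinc finger degron-EGFP fusions in mCherry-positive Jurkat cells, FACS-sorted after compound exposure, with degron abundance counted by next-generation sequencing.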

Row | Sequence | log2 fold change of degron read counts [1] | log2 fold change of degron read counts [2] | log2 fold change of degron read counts [3] | log2 fold change of degron read counts (compound: thalidomide)
1 | FKCDVCGADFTQKGNLLRHIKL [46F_47K_49D_50V_52G_53A_54D_55F_67L_, Q9UKT9] | -2.97 | -3.35 | -3.54 | -2.81
2 | FFCEICGRYFTQKGNLLRHIKL [46F_47F_49E_50I_52G_53R_54Y_55F_67L_, Q9UKT9] | 0.941 | 0.578 | -0.864 | -0.888
3 | FKCNQCGRGFTQKGNLLRHIKL [46F_47K_49N_50Q_52G_53R_54G_55F_67L_, Q9UKT9] | -2.31 | -2.82 | -2.99 | -2.64
4 | FSCDQCGAAFTQKGNLLRHIKL [46F_47S_49D_50Q_52G_53A_54A_55F_67L_, Q9UKT9] | -0.624 | -1.35 | 0.123 | -2.08
5 | FSCDICGAQFTQKGNLLRHIKL [46F_47S_49D_50I_52G_53A_54Q_55F_67L_, Q9UKT9] | 1.74 | 1.52 | 0.198 | 0.0774
6 | LTCPICGFNCTQKGNLLRHIKL [46L_47T_49P_50I_52G_53F_54N_55C_67L_, Q9UKT9] | -0.006 | 2.04 | 2.24 | 2.86
7 | FSCEICGHYFTQKGNLLRHIKL [46F_47S_49E_50I_52G_53H_54Y_55F_67L_, Q9UKT9] | -2.13 | -2.82 | -2.44 | -2.99
8 | FLCEICGHLFTQKGNLLRHIKL [46F_47L_49E_50I_52G_53H_54L_55F_67L_, Q9UKT9] | -3.49 | -2.55 | -2.84 | -2.4
9 | FMCEICGRDFTQKGNLLRHIKL [46F_47M_49E_50I_52G_53R_54D_55F_67L_, Q9UKT9] | -4.1 | -3.78 | -2.1 | -2.87
10 | FICPVCGANFTQKGNLLRHIKL [46F_47I_49P_50V_52G_53A_54N_55F_67L_, Q9UKT9] | -1.07 | 2.83 | 1.95 | 2.35
11 | FYCNVCGANFTQKGNLLRHIKL [46F_47Y_49N_50V_52G_53A_54N_55F_67L_, Q9UKT9] | 0.97 | 2.35 | 0.921 | -0.663
12 | FRCPVCGANFTQKGNLLRHIKL [46F_47R_49P_50V_52G_53A_54N_55F_67L_, Q9UKT9] | -0.729 | -0.0361 | 1.6 | 1.18
13 | FECNVCGANFTQKGNLLRHIKL [46F_47E_49N_50V_52G_53A_54N_55F_67L_, Q9UKT9] | -2.58 | -1.81 | 0.845 | 0.642
14 | FECDVCGANFTQKGNLLRHIKL [46F_47E_49D_50V_52G_53A_54N_55F_67L_, Q9UKT9] | -1.89 | -2.52 | 0.03 | -0.264
15 | FFCPVCGANFTQKGNLLRHIKL [46F_47F_49P_50V_52G_53A_54N_55F_67L_, Q9UKT9] | 2.53 | 3.51 | 1.89 | 1.22
16 | FWCNVCGANFTQKGNLLRHIKL [46F_47W_49N_50V_52G_53A_54N_55F_67L_, Q9UKT9] | 1.2 | 3.53 | 1.36 | -0.0957
17 | FWCDVCGANFTQKGNLLRHIKL [46F_47W_49D_50V_52G_53A_54N_55F_67L_, Q9UKT9] | 1.91 | 3.89 | 0.9 | -0.759
18 | FVCDVCGANFTQKGNLLRHIKL [46F_47V_49D_50V_52G_53A_54N_55F_67L_, Q9UKT9] | -1.78 | 0.744 | 0.282 | 0.237

Row | Sequence | log2 fold change of degron read counts [1] | log2 fold change of degron read counts [2] | log2 fold change of degron read counts [3] | log2 fold change of degron read counts (compound: thalidomide)
19 | FSCEICGHWFTQKGNLLRHIKL [46F_47S_49E_50I_52G_53H_54W_55F_67L_, Q9UKT9] | -2.92 | -3.14 | -2.71 | -2.77
20 | FRCNICGAMFTQKGNLLRHIKL [46F_47R_49N_50I_52G_53A_54M_55F_67L_, Q9UKT9] | -1.41 | -1.24 | -0.539 | -0.171
21 | FKCPICGHGFTQKGNLLRHIKL [46F_47K_49P_50I_52G_53H_54G_55F_67L_, Q9UKT9] | -2.34 | -2.29 | -2.14 | -1.69
22 | FYCPVCGAKFTQKGNLLRHIKL [46F_47Y_49P_50V_52G_53A_54K_55F_67L_, Q9UKT9] | 2.58 | 2.82 | 1.14 | 0.354
23 | FSCEVCGAHFTQKGNLLRHIKL [46F_47S_49E_50V_52G_53A_54H_55F_67L_, Q9UKT9] | 2.19 | 0.401 | 0.505 | 0.0402
24 | FCCEICGAMFTQKGNLLRHIKL [46F_47C_49E_50I_52G_53A_54M_55F_67L_, Q9UKT9] | 2.28 | 1.35 | 2.11 | 1.39
25 | FACEICGAMFTQKGNLLRHIKL [46F_47A_49E_50I_52G_53A_54M_55F_67L_, Q9UKT9] | 3.3 | 1.74 | 0.378 | -0.0211
26 | FHCEICGAMFTQKGNLLRHIKL [46F_47H_49E_50I_52G_53A_54M_55F_67L_, Q9UKT9] | 2.38 | 1.87 | 1.06 | -0.251
27 | FQCEICGAMFTQKGNLLRHIKL [46F_47Q_49E_50I_52G_53A_54M_55F_67L_, Q9UKT9] | -0.0508 | 2.24 | 2.45 | 3.57
28 | FDCEICGAMFTQKGNLLRHIKL [46F_47D_49E_50I_52G_53A_54M_55F_67L_, Q9UKT9] | 0.132 | -1.04 | -0.408 | 0.217
29 | FMCEICGAMFTQKGNLLRHIKL [46F_47M_49E_50I_52G_53A_54M_55F_67L_, Q9UKT9] | -0.964 | -0.957 | 1.9 | 0.514
30 | FNCEICGAMFTQKGNLLRHIKL [46F_47N_49E_50I_52G_53A_54M_55F_67L_, Q9UKT9] | 1.65 | -0.456 | -0.467 | -0.552
31 | FWCEICGAMFTQKGNLLRHIKL [46F_47W_49E_50I_52G_53A_54M_55F_67L_, Q9UKT9] | 3.33 | 3.63 | 2.34 | 0.517
32 | FFCEICGAMFTQKGNLLRHIKL [46F_47F_49E_50I_52G_53A_54M_55F_67L_, Q9UKT9] | 3.34 | 3.12 | 1.91 | 0.537
33 | FECEICGAMFTQKGNLLRHIKL [46F_47E_49E_50I_52G_53A_54M_55F_67L_, Q9UKT9] | -0.963 | -1.94 | 0.392 | 1.16
34 | FLCEICGAMFTQKGNLLRHIKL [46F_47L_49E_50I_52G_53A_54M_55F_67L_, Q9UKT9] | -0.288 | -1.63 | 0.563 | 0.887
35 | FGCEICGAMFTQKGNLLRHIKL [46F_47G_49E_50I_52G_53A_54M_55F_67L_, Q9UKT9] | 3 | 2.34 | 1.39 | 0.523
